High-throughput results: PubChem BioAssay, National Center for Advancing Translational Sciences (NCATS)
The list is not random: actives were taken first. Their share in the collection is about 9.3%.
FMDV antiviral – antivirals against foot and mouth disease virus; 410,000 compounds, 1.2% hits; Potency, µM (highest dose often 57.9 µM), without a hit: at the top dose activity change, negative = inhibition, most hits filed as inhibitors; FMDV antiviral cell-based qHTS; calls by dose curve; tested in HEK293T cells; further: read-out not given here; potency means the concentration at half of the fitted maximal effect; nearly all actives have a fitted effect of over 45% in size
HCV inh – inhibitors of hepatitis C virus infection | Huh7.5.1 HCVcc-Cre infection, luciferase reporter, 44 h | Potency, µM (doses to about 41.8 µM), without a hit: at the top dose activity change, negative = inhibition, most hits filed as inhibitors | 340,000 compounds, 3.4% hits; further: potency means the concentration at half of the fitted maximal effect
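Reporter virus HCVcc-Cre (~0.5 moi) infects cells exposed to compound; seeding density 1,000 cells/well with 4 h settling beforehand. Luminescence, 15 sec read, taken 44 h post-infection following a 15 min RT substrate incubation.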
VACV mCherry inh – inhibitors of vaccinia virus infection (mCherry reporter signal); Vaccinia virus mCherry reporter infection, fluorescence; Potency, µM (top dose mostly 36.5 µM), for the others: at the top dose activity change, negative = inhibition, most hits filed as inhibitors; 310,000 compounds, 0.63% hits; AID 720579; calls by dose curve; tested in A549 cells; further: potency means the concentration at half of the fitted maximal effect; nearly all actives have a fitted effect of over 35% in size
Vaccinia Venus – vaccinia inhibition (Venus reporter); 330,000 compounds, 0.46% hits; Potency, µM (highest dose often 36.5 µM), for the others: at the top dose activity change, negative = inhibition, usual class: inhibitors; Vaccinia virus Venus reporter expression, fluorescence; calls by dose curve; tested in A549 cells; further: potency means the concentration at half of the fitted maximal effect; nearly all actives have a fitted effect of over 30% in size
HCMV antiviral – human cytomegalovirus inhibition; 410,000 compounds, 4.5% hits; activity change, negative = inhibition, % at 57.5 µM; HFF cells, HCMV-luciferase reporter, 72 h; hits give low values; in the data active means activity change below about -60%; inconclusive means no clear call, values can overlap the other calls; inactive means above about -39%
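Two compound doses tested in HFFs infected with HCMV-luciferase, MOI 1 PFU/cell, 72 h at 37C. Lysate luminescence read with OneGlo; data normalized against buffer-only and 10uM Salinomycin inhibitor controls.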
Sm TGR block – S. mansoni TGR enzyme inhibition | Potency, µM (titrated, usually from 114 µM), for the others: at the highest dose activity change, negative = inhibition, most hits filed as inhibitors | purified TGR, DTNB reduction, TNB absorbance 405 nm | Q962Y6 | 360,000 compounds, 3% hits; further: potency means the concentration at half of the fitted maximal effect; nearly all actives have a fitted effect of over 60% in size
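Kinetic colorimetric format: TGR-catalysed, NADPH-driven DTNB reduction monitored via TNB absorbance. Enzyme dispensed at 20 nM; compound exposure 15 min at room temperature before reaction start.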
An asterisk follows results filed as active; i = inactive; ? = inconclusive; . = no result shown; ! = not confirmed by another sample. Unless noted, the call rests on the fitted dose curve; in most records, active means well fitted curve in the direction sought with a large enough effect; inconclusive means small, poorly fitted or top-dose-only effect, or another doubt; inactive means no such curve, though single readings can be large; an effect the other way counts as inactive or inconclusive. On the % scale 0 is the no-effect control and ±100 the full control effect.

SMILES	FMDV antiviral	HCV inh	VACV mCherry inh	Vaccinia Venus	HCMV antiviral	Sm TGR block
CCc1ccccc1N1C(=O)CC(Sc2nccc(C)n2)C1=O (stereo unspecified)	3.2%	10.2%	.	.	18.8	39.8µM*
COc1ccc(NC(=O)CS(=O)c2ccc(F)cc2)cc1 (stereo unspecified)	16.9%	9.4%	-14.8%	-1.5%	1.5	3.3%
CCOC(=O)c1cnc2c(C)cc(C)cc2c1NCCCN1CCOCC1	-16.4%	-29.6%	.	.	-61.8*	-3.9%
Nc1nc(-c2ccc3c(c2)NC(=O)CO3)cs1	10.0%	?	-21.2%	-12.9%	1.0	?
O=C(/C=C/N1CCOCC1)c1ccc(-c2ccccc2)cc1	20.7%	-5.9%	i	-6.7%	.	?
Cc1noc(C)c1COc1ccccc1C(=O)N1CCN(S(=O)(=O)c2ccccc2C(F)(F)F)CC1	-11.5%	-15.7%	i	-11.1%	-18.4	2.5%
CCN(CC)c1ccc(NC(=O)c2cnc3ccccn3c2=O)c(C)c1	-3.8%	-18.8%	-16.2%	-16.5%	-72.9*	-24.8%
CC(=O)NC(c1ccc(Cl)cc1Cl)c1ccc2cccnc2c1O (stereo unspecified)	0.0%	5.62µM*	.	.	-98.4*	-17.5%
O=C(/C(=C/c1ccc(Cl)cc1)c1nc2ccccc2[nH]1)c1ccccc1	?	10µM*	?	?	-95.7*	7.0%
O=C1C2CCCN2C(c2ccccc2F)N1c1ccc(Cl)cc1 (stereo unspecified)	7.9%	3.0%	.	.	-63.8*	-1.2%
CCOc1ccccc1Nc1nc(N2CCCC2)nc(N2CCOCC2)n1	-18.5%	.	.	.	?	.
CCn1c(SCC(=O)N2c3ccccc3CCc3ccccc32)nnc1-c1ccc(OC)cc1	-13.3%	?	-12.9%	-6.2%	-24.4	3.2%
O=C(Nc1ccccc1)Nc1cc(Cl)cc(Cl)c1	-28.7%	?	.	11.2µM*	-91.4*	0.0%
c1ccc(COc2ncnc3c2ncn3CCCN2CCN(Cc3cccc4ccccc34)CC2)cc1	28.2µM*	.	10µM*	11.2µM*	-39.8	.
C=CCSc1nnc(COc2ccc(=O)n(-c3ccccc3)n2)n1CC	-1.9%	17.5%	-0.5%	-12.7%	-93.1*	7.8%
CCOC(=O)N1CCN(C(=O)c2cc(COc3ccc4ncccc4c3)on2)CC1	?	7.94µM*	-21.5%	-21.6%	-74.0*	?
CN(C)c1nc2c(N)ncnc2n1[C@H]1O[C@@H](CO)[C@H](O)[C@@H]1O	5.4%	16.1%	i	-11.2%	-69.7*	-5.1%
COc1ccc(OC[C@@H](O)CNC(=O)c2cccc3c2C(=O)c2ccc(-c4ccc(F)cc4OCc4ccccc4)cc2S3(=O)=O)cc1	-18.8%	?	?	?	.	.
CCN1CCN(C(=O)c2ccc3c(Cl)c4c(nc3c2)CCCC4)CC1	0.6%	?	-9.9%	-26.9%	?	-21.4%
CC(=O)c1ccccc1NC(=O)COC(=O)c1c(C)nn(-c2ccccc2)c1C	14.7%	?	.	.	0.0	-12.7%
C=C1C(=O)OC2C1CCC(C)C1C=CC(=O)C12C (stereo unspecified)	?	?	11.2µM*	?	-96.8*	.
CCn1c(CSc2nc(C)cc(C)n2)nnc1SCC(=O)Nc1cccc2ccccc12	3.7%	?	i	-8.1%	76.6	0.0%
Cc1ccc(C(C)C)c(OCC(O)CN2CCc3ccccc3C2)c1 (stereo unspecified)	?	?	10µM*	?	-16.7	0.7%
CCN1CCN(c2cc(C)c3cc(NC(=S)N4CCC5(CC4)OCCO5)ccc3n2)CC1	-1.1%	?	.	.	5.0	-2.4%
CC[C@@]1(c2ccccc2C)C(=O)N(C(=O)OC)N1C(=O)OC	-24.2%	47.5%	-25.6%	-28.3%	18.0	6.31µM*
SMILES	FMDV antiviral	HCV inh	VACV mCherry inh	Vaccinia Venus	HCMV antiviral	Sm TGR block
O=C(O)c1nn(CCOc2c(Cl)cccc2Cl)c(=O)c2ccccc12	-3.2%	11.5%	11.2µM*	8.8%	-74.7*	1.6%
COc1ccccc1CNC(=O)COC(=O)c1ccc(N2CCCC2=O)cc1	-8.8%	-7.1%	.	.	0.0	-30.5%
N/C(Cc1ccc(Cl)cc1)=N\OC(=O)c1cccc2ccccc12	?	7.08µM*	-16.2%	-13.3%	-18.8	14.7%
O=C(c1ccc(F)cc1)N(c1ccccc1F)C(CCc1ccccc1)c1nc2ccccc2[nH]1 (stereo unspecified)	.	.	.	.	11.4	.
COC(=O)C(CCSC)NC(=O)c1cc2c(n(-c3ccc(C)cc3)c1=O)CCCC2=O (stereo unspecified)	2.3%	3.7%	i	1.1%	-36.1	?
Cc1cc(-c2ccc(C(C)C)c(S(=O)(=O)N3CCOc4ccccc43)c2)on1	?	?	-14.9%	-4.0%	-64.3*	-3.3%
C=CC[n+]1c(-c2ccc(C)cc2)csc1Nc1ccc(NC(C)=O)cc1	?	-26.6%	.	.	-88.5*	0.2%
O=C(NNC(=O)c1ccc[nH]1)Nc1cc(Cl)cc(Cl)c1	-0.9%	6.3%	i	-4.4%	12.5	-17.2%
CCC(=O)NCc1ccc2[nH]c(C)cc2c1	6.9%	13.0%	.	.	74.9	28.2µM*
COc1ccc(-c2cc([C@H]3[C@H]4C=CC[C@@H](C)[C@@H]4C(=O)N3Cc3ccccc3)ccc2F)cc1OC	14.4%	-24.4%	?	?	25.1	-19.5%
CCCCCCN1C[C@H](n2cc(COC(=O)c3ccccc3)nn2)[C@@H](O)C[C@@H]1c1ccc(Cl)cc1	?	.	?	10µM*	?	.
Cc1ccc(C)c(N2CCN(C(=S)Nc3ccc4nc(N5CCN(C)CC5)cc(C)c4c3)CC2)c1	?	2.51µM*	.	.	?	4.6%
Cc1ccc(-c2ocnc2C(=O)N2CCN(C(=O)c3cccs3)CC2)cc1	-7.3%	13.3%	i	1.6%	-11.9	-10.4%
O=C(Cc1ccc(S(=O)(=O)N2CCOCC2)s1)Nc1cc(C(F)(F)F)cc(C(F)(F)F)c1	0.0%	11.2µM*	.	.	-80.4*	2.2%
C=CCSC(=C(C#N)C#N)c1cc2c([nH]1)CCCC2	11.2µM*	12.6µM*	.	1.1%	-19.9	-33.9%
Cc1noc(C)c1COc1ccccc1C(=O)N1CCN(S(=O)(=O)c2ccc(C(C)C)cc2)CC1	?	.	-11.8%	-13.3%	-75.3*	.
CC(C)c1ccc(NC(=O)C2CCCCN2S(=O)(=O)c2ccccc2)cc1 (stereo unspecified)	-1.9%	22.4µM*	.	.	?	-3.3%
COc1ccccc1N1CCN(C(=S)Nc2ccc3nc(N4CCOCC4)cc(C)c3c2)CC1	?	3.55µM*	-18.6%	-18.3%	3.7	3.3%
Cc1noc(C)c1CSCC(=O)Nc1cc(C(F)(F)F)ccc1N1CCCCC1	-23.9%	?	i	-10.5%	-13.8	-0.5%
O=C(Nc1ccc(Cl)c(C(F)(F)F)c1)NC1CC2CCCC(C1)N2Cc1ccccc1 (stereo unspecified)	?	25.1µM*	?	?	?	-3.2%
COc1ccc(S(=O)(=O)N(C)CC(=O)Nc2ccc(C)cc2)cc1OC	-22.3%	-6.6%	.	.	27.3	-9.0%
Cc1ccc(S(=O)(=O)Nc2ccc3ccccc3c2[N+](=O)[O-])cc1	14.5%	-0.4%	-16.7%	-12.7%	17.9	.
O=C(O)c1cc2c([nH]c1=O)CCCC2	-15.9%	-0.9%	-6.9%	-9.7%	44.3	2.1%
COc1ccc(-c2cc(C(=O)Nc3c(C)nn(Cc4ccc(Cl)cc4)c3C)no2)cc1	?	?	.	.	?	0.8%
CC(=O)c1c(NCCc2ccccc2)nc(=S)n(-c2ccccc2)c1C	?	?	.	.	-100.5*	-2.7%
